Assay results taken from PubChem BioAssay (EPA / NIEHS).
Active and inactive are the calls of the source. How the source made its calls: active means hit-call score of the fitted dose curve at least 0.9, where 1 is the maximum; inactive means score below 0.9.

Legend:
[1] = Tanguay_ZF_120hpf_MO24: Oregon State University Tanguay Lab 24 Hour Post-fertilization zebrafish Assay for Mortality (AID 2284389)
Method in brief: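 Embryo death at 24 hpf was recorded as present or absent in Tropical 5D zebrafish, dechorionated at 4 hpf and dosed statically from 6 hpf (28C, 0.64% DMSO); 5 uM trimethyltin chloride served as positive control.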

[2] = Tanguay_ZF_120hpf_DP24: Oregon State University Tanguay Lab 24 Hour Post-fertilization zebrafish Assay for Delayed Development (AID 2284390)
Method in brief: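 Scored at 24 hpf as a binary present/absent call of delayed development by brightfield, with dead embryos not assessed. Embryos (5D wild type, chorion removed with pronase at 4 hpf) dosed statically from 6 hpf at 28 C in 0.64% DMSO.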

[3] = Tanguay_ZF_120hpf_CRAN: Oregon State University Tanguay Lab 120 Hour Post-fertilization zebrafish Assay for Craniofacial Malformation (AID 2284397)
Method in brief: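 Scoring of craniofacial malformation as a binary endpoint was done at 120 hpf by brightfield microscopy and was not done in dead embryos. Exposure was static, starting at 6 hpf, in dechorionated wild-type embryos held singly at 28C with 0.64% DMSO final.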

[4] = Tanguay_ZF_120hpf_AXIS: Oregon State University Tanguay Lab 120 Hour Post-fertilization zebrafish Assay for Axial Malformation (AID 2284398)
Method in brief: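 Scoring was binary (present or absent) for body-axis defects, judged by brightfield imaging at 120 hpf in surviving larvae. Exposure was static at 28C from 6 hpf in chorion-free 5D wild-type embryos, with 0.64% DMSO vehicle.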

[5] = Tanguay_ZF_120hpf_EDEM: Oregon State University Tanguay Lab 120 Hour Post-fertilization zebrafish Assay for Edema Malformation (AID 2284400)
Method in brief: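 Edema recorded as a binary endpoint under brightfield at 120 hpf, excluding embryos that died. Exposure was static, sealed, 28C, from 6 hpf in dechorionated wild-type larvae, final DMSO 0.64%, DMSO as baseline.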

[6] = Tanguay_ZF_120hpf_BRN: Oregon State University Tanguay Lab 120 Hour Post-fertilization zebrafish Assay for Brain Region Malformation (AID 2284402)
Method in brief: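 Binary brightfield scoring of brain malformation at 120 hpf in 5D wild-type larvae, chorion removed with pronase at 4 hpf. Static exposure began at 6 hpf, 28C, sealed plates, DMSO 0.64% (vol/vol) as vehicle baseline.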

[7] = Tanguay_ZF_120hpf_TCHR: Oregon State University Tanguay Lab 120 Hour Post-fertilization zebrafish Assay for Touch Responsive (AID 2284403)
Method in brief: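 Binary touch-response calls are made at 120 hpf in 5D wild-type zebrafish larvae. These larvae were dechorionated with pronase and exposed singly from 6 hpf in sealed, dark plates at 28 °C with 0.64% DMSO final; dead embryos are excluded.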

[8] = CCTE_Padilla_ZF_Score.Craniofacial: CCTE's 144 Hour Post-fertilization zebrafish Assay Score for Craniofacial Malformation, Padilla Lab (AID 2284405)
Method in brief: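 Craniofacial defects were scored at 6 dpf by two blinded observers using stereomicroscopy. Exposure of wild-type embryos began at 6–8 hpf in sealed wells of 10% Hanks' solution at 26C, with chemical removed by rinsing at 5 dpf.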

[9] = CCTE_Padilla_ZF_Score.Edema: CCTE's 144 Hour Post-fertilization zebrafish Assay Score for Edema Malformation, Padilla Lab (AID 2284406)
Method in brief: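 Edema scored at 6 dpf by two blinded observers under a stereo microscope, in single outbred wild-type larvae exposed from 6-8 hpf in sealed wells (Hanks', 26C, 14:10 h light) and chemical-free after a 5 dpf rinse.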

Measured: AC50

OCC(F)(F)C(F)(F)C(F)(F)C(F)(F)C(F)(F)C(F)(F)CO
inactive: [1] | [2] | [3] | [4] | [5] | [6] | [7]
active: [8] 80.4 µM | [9] 62.9 µM

OCCCCC(F)(F)C(F)(F)C(F)(F)C(F)(F)F
active: [8] 39.4 µM | [9] 29.2 µM
inactive: [1] | [2] | [3] | [4] | [5] | [6] | [7]

O=S(=O)(Cl)C(F)(F)C(F)(F)C(F)(F)C(F)(F)C(F)(F)C(F)(F)C(F)(F)C(F)(F)F
inactive: [1] | [2] | [3] | [4] | [5] | [6] | [7] | [8]
active: [9] 33.5 µM

NCC(F)(F)C(F)(F)C(F)(F)C(F)(F)C(F)(F)C(F)(F)F
inactive: [8]
active: [9] 75.3 µM

C=CC(=O)OCC(F)(F)C(F)(F)C(F)(F)COC(=O)C=C
inactive: [4] | [7] | [8] | [9]
active: [1] 29.3 µM | [2] 14.1 µM | [3] 18.6 µM | [5] 20.9 µM | [6] 4.29 µM

OCC(F)(F)C(F)(F)C(F)(F)C(F)(F)C(F)(F)C(F)(F)C(F)(F)C(F)(F)CO
active: [1] 72.8 µM
inactive: [2] | [3] | [4] | [5] | [6] | [7] | [8] | [9]

CCOC(=O)CC(=O)C(F)(F)C(F)(F)F
inactive: [1] | [2] | [3] | [4] | [5] | [6] | [7] | [8] | [9]

O=C(Cl)C(F)(F)C(F)(F)C(F)(F)C(F)(F)C(F)(F)C(F)(F)C(F)(F)F
active: [9] 86.8 µM
inactive: [8]

O=C(F)C1(F)C(F)(F)C(F)(F)C(F)(F)C(F)(F)C1(F)F
inactive: [1] | [2] | [3] | [4] | [5] | [6] | [7] | [8] | [9]

O=C(O)CCC(F)(F)C(F)(F)C(F)(F)F
inactive: [1] | [2] | [3] | [4] | [5] | [6] | [7] | [8] | [9]

O=C(Cl)C(F)(F)C(F)(F)C(F)(F)C(F)(F)C(F)(F)C(F)(F)F
active: [9] 76.8 µM
inactive: [8]

NC(=O)C(F)(F)C(F)(F)C(F)(F)F
inactive: [1] | [2] | [3] | [4] | [5] | [6] | [7] | [8] | [9]

O=S(=O)(O)CCC(F)(F)C(F)(F)C(F)(F)C(F)(F)F
inactive: [1] | [2] | [3] | [4] | [5] | [6] | [7] | [8] | [9]

C=C(C)C(=O)OCC(F)(F)C(F)(F)C(F)(F)C(F)F
inactive: [8] | [9]

OC(O)C(F)(F)C(F)(F)F
inactive: [1] | [2] | [3] | [4] | [5] | [6] | [7] | [8] | [9]

O=S(=O)(OCC(F)(F)F)C(F)(F)C(F)(F)C(F)(F)C(F)(F)F
inactive: [1] | [2] | [3] | [4] | [5] | [6] | [7] | [8]
active: [9] 34.1 µM

C[Si](Cl)(Cl)CCC(F)(F)C(F)(F)C(F)(F)C(F)(F)C(F)(F)C(F)(F)F
inactive: [1] | [2] | [3] | [4] | [5] | [6] | [7] | [8] | [9]

NC(=O)C(F)(F)C(F)(F)C(F)(F)C(F)(F)C(F)(F)C(F)(F)C(F)(F)F
inactive: [2] | [3] | [4] | [5] | [6] | [7] | [8] | [9]
active: [1] 52.7 µM

O=C(O)C(F)(F)C(F)(F)C(F)(F)OC(F)(F)F
inactive: [1] | [2] | [3] | [4] | [5] | [6] | [7] | [8] | [9]

NCC(F)(F)C(F)(F)C(F)(F)C(F)(F)C(F)(F)C(F)(F)C(F)(F)C(F)(F)F
inactive: [8] | [9]

FC(F)(F)C(F)(F)C(F)(F)CC1CO1 (stereo unspecified)
inactive: [1] | [2] | [3] | [4] | [5] | [6] | [7] | [8] | [9]

O=C(O)C(F)(F)C(F)(F)C(F)(F)C(=O)O
inactive: [1] | [2] | [3] | [4] | [5] | [6] | [7] | [8] | [9]

OCC(O)CC(F)(F)C(F)(F)C(F)(F)C(F)(F)C(F)(F)C(F)(F)C(F)(F)C(F)(F)F (stereo unspecified)
active: [3] 6.76 µM | [4] 6.61 µM | [5] 5.23 µM | [8] 15.7 µM | [9] 9.75 µM
inactive: [1] | [2] | [6] | [7]

CCN(CCO)S(=O)(=O)C(F)(F)C(F)(F)C(F)(F)C(F)(F)C(F)(F)C(F)(F)C(F)(F)C(F)(F)F
inactive: [1] | [2] | [3] | [4] | [5] | [6] | [7] | [8] | [9]
